The full data set covers some 7,900 targets. This sample favours those with a hit. About 0.6% of all pairs of compound and target were hits.
Columns and labels:
Test in all cases: log2 fold change, soluble protein after heating vs DMSO (PISA); higher = thermal stabilisation; K562 cells, 10 uM, 30 min; active = over 0.2 and 3.5 SD of the protein, either way, in both replicates (recomputed)
[1] = compound: C1=CC=C(C=C1)[C@H](COC2=CC3=C(C=C2)NC(=O)N3)NC(=O)C4=CC=CN(C4=O)CC5=CC(=C(C=C5)F)F
In short: (§1)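 K562 cells at 2×10^6 cells/mL were exposed to 10 μM compound for 30 min, then aliquots were heated for 3 min across 48°C-58°C, pooled, and extracted in PBS containing 0.5% NP-40 at 4°C. The supernatant after 21,000xg for 90 min was taken as soluble protein and measured by TMTpro 16plex LC-MS/MS with channel sums equalised. Thermal stability is reported relative to control samples, with values from duplicates. Fold changes are given on a log2 scale.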

[2] = compound: CC1=C(SC2=C1C(=N[C@H](C3=NN=C(N32)C)CC(=O)N)C4=CC=C(C=C4)Cl)C
In short: as §1

[3] = compound: CC1=C2C(=CC=C1)N=C(N(C2=O)C3=CC=CC=C3C)CN4C=NC5=C(N=CN=C54)N
In short: as §1

[4] = compound: Cc1sc2c(c1C)C(c1ccc(Cl)cc1)=N[C@@H](CC(=O)OC(C)(C)C)c1nnc(C)n1-2
In short: as §1

[5] = compound: c1ccc([C@@H]2C[C@H]2NC2CCNCC2)cc1
In short: as §1

Measured: log2 fold change

PARL (UniProt Q9H300)
Sequence of UniProt Q9H300 (Q9H300 whole entry, looked up): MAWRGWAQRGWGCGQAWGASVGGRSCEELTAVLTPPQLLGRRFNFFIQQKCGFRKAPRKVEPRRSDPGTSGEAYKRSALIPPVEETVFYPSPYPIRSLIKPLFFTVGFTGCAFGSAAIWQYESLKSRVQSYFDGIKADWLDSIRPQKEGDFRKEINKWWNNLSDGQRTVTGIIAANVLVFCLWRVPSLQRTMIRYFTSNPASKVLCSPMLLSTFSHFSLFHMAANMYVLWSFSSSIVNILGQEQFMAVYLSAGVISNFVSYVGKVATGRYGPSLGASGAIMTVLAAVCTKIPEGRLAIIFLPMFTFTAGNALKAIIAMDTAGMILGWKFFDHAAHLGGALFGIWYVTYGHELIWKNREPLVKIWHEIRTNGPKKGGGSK
inactive: [1] 0.017 | [2] -0.017 | [3] 0.045 | [4] 0.028 | [5] 0.031

PSMD1 (UniProt Q99460)
Sequence of UniProt Q99460 (Q99460 whole entry, looked up): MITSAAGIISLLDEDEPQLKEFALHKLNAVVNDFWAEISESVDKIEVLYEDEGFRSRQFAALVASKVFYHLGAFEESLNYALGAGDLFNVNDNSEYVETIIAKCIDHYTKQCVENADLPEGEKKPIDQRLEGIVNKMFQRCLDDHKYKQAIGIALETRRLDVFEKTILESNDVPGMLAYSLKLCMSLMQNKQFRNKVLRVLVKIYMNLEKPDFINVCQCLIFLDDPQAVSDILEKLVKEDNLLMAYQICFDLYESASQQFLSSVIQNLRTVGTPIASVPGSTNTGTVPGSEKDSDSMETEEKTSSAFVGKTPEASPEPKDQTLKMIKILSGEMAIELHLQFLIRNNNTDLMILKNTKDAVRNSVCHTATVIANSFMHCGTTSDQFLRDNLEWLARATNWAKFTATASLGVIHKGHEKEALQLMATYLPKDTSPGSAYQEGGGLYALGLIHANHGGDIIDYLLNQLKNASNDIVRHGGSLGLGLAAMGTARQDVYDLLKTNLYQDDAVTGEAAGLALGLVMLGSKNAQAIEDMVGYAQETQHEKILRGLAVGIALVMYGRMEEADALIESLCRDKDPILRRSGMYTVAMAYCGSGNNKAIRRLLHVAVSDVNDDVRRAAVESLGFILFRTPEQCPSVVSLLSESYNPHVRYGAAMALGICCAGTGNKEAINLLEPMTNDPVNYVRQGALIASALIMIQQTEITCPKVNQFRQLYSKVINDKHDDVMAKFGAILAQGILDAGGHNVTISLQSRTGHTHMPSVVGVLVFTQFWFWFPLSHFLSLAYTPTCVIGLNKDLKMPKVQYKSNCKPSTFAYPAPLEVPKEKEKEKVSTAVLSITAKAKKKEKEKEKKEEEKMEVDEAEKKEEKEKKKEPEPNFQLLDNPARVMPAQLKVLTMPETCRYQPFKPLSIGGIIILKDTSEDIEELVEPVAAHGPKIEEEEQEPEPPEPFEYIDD
inactive: [1] 0.017 | [2] -0.087 | [3] -0.058 | [4] -0.017 | [5] 0

PSPC1 (UniProt Q8WXF1)
Sequence of UniProt Q8WXF1 (Q8WXF1 whole entry, looked up): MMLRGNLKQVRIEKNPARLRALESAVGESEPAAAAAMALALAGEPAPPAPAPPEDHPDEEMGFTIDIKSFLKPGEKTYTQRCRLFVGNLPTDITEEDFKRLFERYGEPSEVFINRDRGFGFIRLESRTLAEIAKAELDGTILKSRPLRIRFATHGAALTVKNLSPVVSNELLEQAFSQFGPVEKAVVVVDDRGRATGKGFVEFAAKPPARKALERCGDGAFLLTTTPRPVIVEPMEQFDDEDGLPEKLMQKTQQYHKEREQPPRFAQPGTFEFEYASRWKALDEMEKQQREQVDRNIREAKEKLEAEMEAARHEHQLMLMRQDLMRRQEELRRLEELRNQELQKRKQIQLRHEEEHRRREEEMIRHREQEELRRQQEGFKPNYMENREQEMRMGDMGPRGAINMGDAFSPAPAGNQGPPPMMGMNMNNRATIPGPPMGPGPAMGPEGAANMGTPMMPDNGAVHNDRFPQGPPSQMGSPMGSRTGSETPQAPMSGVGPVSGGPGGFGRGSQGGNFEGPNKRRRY
inactive: [1] -0.023 | [2] -0.029 | [3] 0.038 | [4] -0.032 | [5] 0.015

PECAM1 (UniProt P16284)
inactive: [1] 0.063 | [2] 0.138 | [3] 0.014 | [4] -0.06 | [5] 0.047

PRG4 (UniProt Q92954)
inactive: [1] 0.007 | [2] -0.044 | [3] -0.15 | [4] -0.309 | [5] -0.033

PTRH2 (UniProt Q9Y3E5)
Sequence of UniProt Q9Y3E5 (Q9Y3E5 whole entry, looked up): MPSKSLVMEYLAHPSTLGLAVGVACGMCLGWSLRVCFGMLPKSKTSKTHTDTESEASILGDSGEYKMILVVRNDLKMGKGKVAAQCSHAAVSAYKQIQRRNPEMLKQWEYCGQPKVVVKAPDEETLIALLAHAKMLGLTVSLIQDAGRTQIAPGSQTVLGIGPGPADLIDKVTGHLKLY
inactive: [1] 0.018 | [2] 0.068 | [3] 0.019 | [4] -0.106 | [5] -0.02

PRKACA (UniProt P17612)
inactive: [1] -0.01 | [2] 0.005 | [3] -0.053 | [4] -0.009 | [5] 0.035

PPP4R3B (UniProt Q5MIZ7)
Sequence of UniProt Q5MIZ7 (Q5MIZ7 whole entry, looked up): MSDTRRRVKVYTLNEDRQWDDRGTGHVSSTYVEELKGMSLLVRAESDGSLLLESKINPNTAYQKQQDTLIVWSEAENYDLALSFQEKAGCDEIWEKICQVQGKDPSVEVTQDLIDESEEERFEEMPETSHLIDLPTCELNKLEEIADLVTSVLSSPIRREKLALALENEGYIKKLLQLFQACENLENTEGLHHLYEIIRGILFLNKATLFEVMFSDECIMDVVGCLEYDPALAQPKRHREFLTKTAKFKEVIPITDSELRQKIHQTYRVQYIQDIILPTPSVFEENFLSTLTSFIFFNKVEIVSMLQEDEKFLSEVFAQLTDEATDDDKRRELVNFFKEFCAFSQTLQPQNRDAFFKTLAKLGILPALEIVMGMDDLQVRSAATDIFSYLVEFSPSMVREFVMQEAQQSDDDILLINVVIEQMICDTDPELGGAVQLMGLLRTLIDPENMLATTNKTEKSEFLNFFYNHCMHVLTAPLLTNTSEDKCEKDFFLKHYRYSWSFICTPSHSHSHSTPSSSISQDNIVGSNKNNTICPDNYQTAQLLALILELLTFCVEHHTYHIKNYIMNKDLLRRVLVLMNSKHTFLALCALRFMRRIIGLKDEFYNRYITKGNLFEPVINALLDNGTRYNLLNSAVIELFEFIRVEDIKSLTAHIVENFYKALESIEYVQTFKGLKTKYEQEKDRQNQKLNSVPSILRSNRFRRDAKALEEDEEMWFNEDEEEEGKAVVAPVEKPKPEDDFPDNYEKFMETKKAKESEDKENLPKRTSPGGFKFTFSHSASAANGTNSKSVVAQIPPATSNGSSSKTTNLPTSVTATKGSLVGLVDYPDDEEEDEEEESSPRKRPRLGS
inactive: [1] -0.014 | [2] 0.069 | [3] 0.134 | [4] 0.003 | [5] -0.005

POLR2I (UniProt P36954)
inactive: [1] 0.063 | [2] 0.104 | [3] -0.163 | [4] 0.194 | [5] -0.035

PTTG1IP (UniProt P53801)
Sequence of UniProt P53801 (P53801 whole entry, looked up): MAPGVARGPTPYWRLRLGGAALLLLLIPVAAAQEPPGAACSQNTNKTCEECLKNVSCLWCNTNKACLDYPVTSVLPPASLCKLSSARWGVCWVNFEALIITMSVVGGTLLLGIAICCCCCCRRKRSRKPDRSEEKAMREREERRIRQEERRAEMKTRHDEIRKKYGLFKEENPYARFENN
inactive: [1] 0.149 | [2] -0.055 | [3] -0.134 | [4] 0.04 | [5] 0.084

PRKCD (UniProt Q05655)
Sequence of UniProt Q05655 (Q05655 whole entry, looked up): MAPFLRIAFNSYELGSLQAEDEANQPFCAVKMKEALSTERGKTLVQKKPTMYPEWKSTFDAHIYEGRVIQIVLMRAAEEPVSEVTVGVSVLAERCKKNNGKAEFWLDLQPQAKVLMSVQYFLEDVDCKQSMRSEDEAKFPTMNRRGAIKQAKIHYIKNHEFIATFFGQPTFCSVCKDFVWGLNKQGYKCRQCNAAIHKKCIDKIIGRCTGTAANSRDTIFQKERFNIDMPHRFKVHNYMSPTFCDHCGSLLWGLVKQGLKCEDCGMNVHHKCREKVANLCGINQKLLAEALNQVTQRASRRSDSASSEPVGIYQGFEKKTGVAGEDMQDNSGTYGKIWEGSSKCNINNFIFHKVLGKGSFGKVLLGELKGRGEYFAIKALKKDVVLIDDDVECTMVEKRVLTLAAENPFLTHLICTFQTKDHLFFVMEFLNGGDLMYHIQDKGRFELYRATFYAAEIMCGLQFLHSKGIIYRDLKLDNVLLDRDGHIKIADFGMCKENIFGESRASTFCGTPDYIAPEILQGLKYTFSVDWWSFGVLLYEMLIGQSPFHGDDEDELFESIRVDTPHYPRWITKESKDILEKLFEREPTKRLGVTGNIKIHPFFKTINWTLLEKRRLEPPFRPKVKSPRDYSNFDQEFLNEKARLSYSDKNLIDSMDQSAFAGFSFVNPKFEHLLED
inactive: [1] -0.05 | [2] 0.082 | [3] 0.071 | [4] 0.004 | [5] -0.021

Reference: the supplement of paper PMC10849652
